Compound activity deposited in PubChem by several laboratories.
The list is not random: actives were taken first. Their share in the collection is about 1.9%.
EP2 antag – blocks the human prostaglandin E2 receptor EP2; P43116; C6 glioma cells expressing human EP2, cAMP TR-FRET; cells stimulated with saturating PGE2; inhibition, % at 25 µM; 260,000 compounds, 0.52% hits;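 active means percent inhibition above 40 after rounding to a whole number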;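 further: rat C6 glioma host cells with rolipram phosphodiesterase inhibitor present; the protocol text gives 20 µM as final concentration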
Target sequence (P43116 whole entry, looked up): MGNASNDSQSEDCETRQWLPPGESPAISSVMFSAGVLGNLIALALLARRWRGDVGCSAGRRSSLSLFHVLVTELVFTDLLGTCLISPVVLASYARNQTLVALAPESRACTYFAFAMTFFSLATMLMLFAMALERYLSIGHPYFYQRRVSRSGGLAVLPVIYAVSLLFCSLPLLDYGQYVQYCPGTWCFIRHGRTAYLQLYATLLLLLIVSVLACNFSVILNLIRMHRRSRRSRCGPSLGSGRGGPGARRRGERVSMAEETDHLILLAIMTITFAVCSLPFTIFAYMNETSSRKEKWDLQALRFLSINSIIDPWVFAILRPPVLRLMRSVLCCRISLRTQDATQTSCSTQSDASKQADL
EP2 mod – EP2 receptor (human) modulation; AID 940; induction, % at 25 µM; 260,000 compounds, 0.83% hits; P43116; EP2-expressing cells, cAMP HTRF FRET, PGE2 co-stimulation;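 active means compounds whose cAMP rise, as percent of the full-agonist control response, exceeds 60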;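 further: rat C6 glioma line stably carrying human EP2 under a CMV promoter; the protocol text gives 20 µM as final concentration; 100% = response of wells given 1 µM PGE2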
Efa HMGR inh – E. faecalis class II HMG-CoA reductase inhibition; 190,000 compounds, 0.41% hits; inhibition, % at 10 µM; purified E. faecalis HMGR, NADPH absorbance 340 nm kinetic; AID 1066;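 active means inhibition above a set limit, the median over all tested compounds plus 3 SD, cut at about 9.5% in these data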;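 further: enzyme runs in reverse so mevalonate oxidation gives rising NADPH absorbance; 0% = complete reaction with DMSO and 100% = background rate lacking mevalonate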
m-calpain inh – blocks pig calpain II enzyme activity; purified calpain II, fluorogenic peptide substrate, 30 min; inhibition, % at 16 µM; 220,000 compounds, 0.37% hits;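 active means inhibition above about 50%, limit read from the data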
Furin inhibitor – blocks human furin protease activity. purified furin, fluorogenic substrate cleavage. P09958. inhibition, % at 20 µM or 30 µM. AID 463115. 220,000 compounds, 0.061% hits; in the data active means inhibition above about 25%
An asterisk follows results filed as active; i = inactive; . = no result shown; ! = a repeat was not active.

SMILES	EP2 antag	EP2 mod	Efa HMGR inh	m-calpain inh	Furin inhibitor
CC(C)(CN)SCc1ccccc1	8	5	.	.	.
Cc1ccc2c(c1)CCCN2C(=O)c1ccc2c(c1)OCO2	7	34	-6	50*	-19
Nc1c(C(=O)NC2CC2)c2nc3ccccc3nc2n1-c1ccc2c(c1)OCO2	16	-18	2	-43	-24
CCC(C)C(=O)Nc1nnc(SCCOC)s1 (stereo not drawn)	7	4	.	.	.
CN1CCN(CCCNC(=O)c2nnc(Cc3c(F)cccc3Cl)o2)CC1	8	5	10*	-2	-20
COc1ccccc1NC(=O)CSc1nnc(-c2cccc(C)c2)o1	7	-48	.	.	.
Nc1c(C(=O)OCC2CCCO2)c2nc3ccccc3nc2n1-c1ccc2c(c1)OCCO2 (stereo not drawn)	80*	-44	-3	-111	-2
COc1ccc(C2(NCc3cccc(Oc4ncccn4)c3)CC2)cc1	4	-36	.	.	.
COc1ccc(OC)c(S(=O)(=O)Nc2ccc(O)c3ccccc23)c1	42*	-27	8	-26	-13
CN1[C@@H](C(=O)NCc2ccccn2)C[C@@H](c2cccs2)NS1(=O)=O	.	85*	.	.	.
CCOC(=O)c1c(NC(=O)CN2CCOCC2)sc2c1CCCC2=O	3	2	-3	12	4
COc1ccccc1C(=O)NCCN1CCC(O)(c2ccc(F)cc2)CC1	3	-18	.	.	.
CCOc1ccc2[nH]c(=O)c(CN(Cc3cccnc3)C(=O)Nc3ccccc3)cc2c1	11	-34	.	.	.
S=c1[nH]nc(Cc2cccs2)n1-c1ccccc1	.	4	-3	10	-10
COc1cc(OC)cc(C(=O)Nc2ccc(-c3nc4ccccc4o3)cc2)c1	52*	-38	0	-126	-14
COC(=O)c1c(NC(C)=O)sc2c1CCCC2	13	5	4	0	-12
CCC(c1nnnn1C1CCCCC1)N(Cc1ccc(C)cc1)Cc1cc2cccc(C)c2[nH]c1=O (stereo not drawn)	9	66*	.	.	.
C=C(C)CC(Nc1ccco1)c1ccccc1C (stereo not drawn)	5	61*	.	.	.
O=C(O)C(=O)Nc1ccccn1	6	-1	.	.	.
CCn1ncc(C(=O)N2CCCC(c3nc(C)ncc3-c3ccncc3)C2)c1C (stereo not drawn)	.	5	.	.	.
COc1cccc(OC)c1C(=O)N1CCN(S(=O)(=O)c2ccc(Cl)cc2)CC1	6	-26	.	.	.
COC(=O)c1c(NC(=O)c2ccc(OC)c(OC)c2)sc(C(=O)Nc2cc(C)ccc2C)c1C	7	-29	.	.	.
Cc1ccc(S(=O)(=O)N2c3cc(C)ccc3OCC2C(C)(C)C)cc1 (stereo not drawn)	15	62*	-4	27	-10
Cc1cc(NC(=O)c2ccccc2)ccc1NC(=O)c1ccco1	6	-35	.	.	.
O=C(Nc1nc(-c2cccs2)cs1)c1ccco1	1	-4	-5	-18	-15
SMILES	EP2 antag	EP2 mod	Efa HMGR inh	m-calpain inh	Furin inhibitor
Cc1ccc(C(=O)O)cc1NC(=S)NC(=O)Cc1ccccc1	9	2	1	6	-9
COc1ccc(CCn2nnnc2CN2CCN(c3cccc(C)c3C)CC2)cc1OC	8	23	.	.	.
CCOC(=O)CCN(Cc1cccs1)S(=O)(=O)c1ccc(Cl)cc1	8	61*	1	16	5
Cc1ccc(S(=O)(=O)N2c3ccccc3OCC2c2ccccc2)cc1 (stereo not drawn)	5	46	-5	36	-8
COc1cc(C=O)ccc1OCc1ccccc1Br	5	65*	-1	-3	-27
CCOc1ccc2cc(C#N)c(SCC(=O)Nc3nnc(CC)s3)nc2c1	22	73*	.	.	.
CCn1c(C)nc2cc(S(=O)(=O)C(F)(F)C(F)C(F)(F)F)ccc21 (stereo not drawn)	.	-22	-15	90*	-16
O=C1CC(=C2c3ccccc3-c3ccccc32)C(=O)N1CCCCN1CCN(c2ccccc2)CC1	5	4	3	-96	28*
O=C(/C=C\Nc1ccc(Cl)cn1)c1ccc(Br)cc1	6	2	11*	15	-21
CCOC(=O)CN(C(=O)CSc1nnc2c(n1)[nH]c1ccc(F)cc12)c1ccccc1	14	12	-3	59*	-8
O=C1/C(=C/c2cccnc2)SC(=S)N1CCc1ccccc1	13	15	.	-10	-18
O=C1c2ccccc2C(=O)N1CCCC(=O)N1CCCc2ccccc21	9	0	-2	57*	-25
CC(C)Cn1c(=O)[nH]c(=O)c2c(C(F)(F)F)cc(-c3ccccc3)nc21	5	66*	.	-9	-22
Cc1ccccc1C(=O)c1cccn1CC(=O)NCc1ccco1	10	18	0	-31	-16
COc1cc(C(=O)Nc2cccc(-c3cn4cccnc4n3)c2)cc(OC)c1OC	18	-65	1	i	-39
O=C(c1c(F)cccc1F)N1CCCc2ccccc21	6	37	.	.	.
Cc1noc(C)c1CSc1nc2sc(C)c(C)c2c(=O)n1-c1ccccc1	21	29	0	6	-7
CC(NCCCN(C)C)C(=O)N1C(C)CCCC1C (stereo not drawn)	9	-11	.	.	.
Cn1c(=O)[nH]c(=O)c2c1nc(Br)n2CC(O)COc1cccc2ccccc12 (stereo not drawn)	13	-44	.	.	.
O=C(Nc1cnn(Cc2ccc(F)cc2)c1)c1cnccn1	9	-8	-2	-4	-19
CC1(C)CC(=O)C2=C(C1)NC1=C(C(=O)CC(C)(C)C1)C2c1ccc(OCC(=O)O)cc1	7	2	.	.	.
Oc1c(Cl)cc(Cl)cc1C(C#Cc1ccccc1)N1CCOCC1 (stereo not drawn)	10	37	-8	53*	-7
Cc1ccccc1CN1C2=NCCN2c2ccccc21	16	4	1	17	-21
Cc1[nH]c2ccccc2c1-c1cc(-c2cc(-c3c(C)[nH]c4ccccc34)nc(N)n2)nc(N)n1	42*	1	.	.	.
CCCOC(=O)c1ccc(Oc2cn[nH]c2-c2ccc(OCC)cc2O)cc1	34	-32	-1	53*	-6
SMILES	EP2 antag	EP2 mod	Efa HMGR inh	m-calpain inh	Furin inhibitor
CCOc1ccc2nc(N3C(=O)C(O)=C(C(=O)c4ccco4)C3c3ccco3)sc2c1 (stereo not drawn)	20	-31	.	.	.
O=C(Nc1nc(-c2cccs2)cs1)c1ccc(Cl)cc1	4	8	-3	11	-22
COc1ccc(S(=O)(=O)N2CCC(C(=O)Nc3ccc(C)c(C)c3)CC2)cc1	7	-113	.	.	.
CN(C)Cc1cc(C(C)(C)C)cc(CN(C)C)c1O	18	9	.	.	.
CS(=O)(=O)N(CC(=O)NCc1ccc2c(c1)OCO2)c1cccc(C(F)(F)F)c1	5	-6	.	.	.
CN(C)CCN(Cc1cccs1)Cc1ccc(Br)s1	5	-34	.	.	.
CCOC(=O)C(C)On1c(-c2ccccc2)nc2ccc([N+](=O)[O-])cc21 (stereo not drawn)	14	62*	-1	24	-8
Cc1cccc2cc(C#N)c(N3CCCCC3)nc12	11	74*	.	.	.
CC(C)c1nnc(NC(=O)c2ccccc2F)s1	13	-22	.	.	.
O=C(O)CSc1nnc(CSc2nc3ccccc3s2)n1-c1ccccc1	7	22	11*	-10	-31
O=C(c1ccc(-c2nnc(-c3ccccc3)o2)cc1)N1CCCCCC1	15	-13	3	60*	-17
O=C(Cn1ncc2c(=O)oc3ccccc3c21)Nc1nc2ccccc2s1	6	-2	-2	-7	25*
